Records with an inconclusive call do not appear. Values without a mark were called inactive. Activity calls are given as the source filed them. Calls come from the whole dose curve; as a rule, active = well fitted inhibition curve with a large enough effect; inconclusive = small, poorly fitted or top-dose-only effect; inactive = flat fitted curve, though single readings scatter. Where a SMILES comes first, the peptide text is derived from it. Bridges are numbered along the chain shown (N, C = ends). [ ]: non-standard residue; d: D form. NMeY = CN[CH](Cc1ccc(O)cc1)C(=O)O

The text below walks through data of PubChem BioAssay (NCATS).

One assay relates to HEK293. As to the kind of experiment: Cytotoxic Profiling of Annotated Libraries Using Quantitative High-Throughput Screening (AID 1296008). Note: potency is the fitted concentration of half-maximal effect. The following applies: Five cell lines viability, CellTiter-Glo ATP luminescence, 48-72 h; max response: stronger effect = lower value. The essentials: (§1)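 Compounds were pin-transferred onto cells and incubated 48 or 72 hr at 37 degree Celsius, 95% humidity. CellTiter-Glo was added, plates sat 10 min at room temperature, then ATP-coupled luminescence was imaged as the viability read-out.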
For orientation: Cellular ATP, detected with luciferase, serves as a proxy for viable cell number.

The subject of assay [1] is HaCat. The description is as above. The following applies: Five cell lines viability, CellTiter-Glo ATP luminescence, 48-72 h; max response: stronger effect = lower value. The essentials: as §1
The next assay has as its system KB-3-1. The description is as above. The following applies: Five cell lines viability, CellTiter-Glo ATP luminescence, 48-72 h; max response: stronger effect = lower value. The essentials: as §1
A further assay concerns NIH3T3. Described as above. The following applies: Five cell lines viability, CellTiter-Glo ATP luminescence, 48-72 h; max response: stronger effect = lower value. The essentials:
as §1

In assay [2] the test system is HACAT. As to the kind of experiment: qHTS assay to identify novel small-molecules to repurpose for Merkel cell carcinoma treatment (AID 1296009). The following applies: MCC and control cell lines, CellTiter-Glo viability, 72 h; series mostly up to 44.8 µM. The essentials: (§2)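 Cells exposed to NPC (8-point) and MIPE (11-point) compound dilutions for 72 hr at 37 degree celsius; viability read by CellTiter-Glo luminescence, normalized to no-cell and DMSO in-plate controls.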

In the next assay the test system is HEK293T. The description is as above. The note with it: MCC and control cell lines, CellTiter-Glo viability, 72 h; at 44.8 µM (top of the series) unless noted. The essentials:
as §2

The test system of the next assay is MCC-26. The assay is described as above. The following applies: MCC and control cell lines, CellTiter-Glo viability, 72 h; series mostly up to 46 µM. The essentials: as §2
% is set by controls: 0 for no effect and ±100 for the full control effect.
Note: nearly all actives have a fitted effect of over 60% in size.

In the case of `C=CC(C)(C)c1[nH]c2cc3c(cc2c1CC1NC(=O)C2CCCN2C1=O)C=CC(C)(C)O3` (stereo not given), the molecule was classed as inactive with HEK293, in the assay on HaCat [1] and with NIH3T3. In the assay on KB-3-1, the max response was 8.42%. Further, the Potency entry in the assay on HACAT [2] is “inactive”. Further, in the assay with HEK293T, the outcome is “inactive [at 17.4 µM]”.
For `CC(=O)O[C@H]1CC[C@@]2(C)C(CC[C@@H](C)[C@]23Cc2c(O)cc4c(c2O3)CN([C@@H](CCC(=O)O)C(=O)O)C4=O)C1(C)C` (stereo not given in full), the max response in the assay on HEK293 was -7.36%; with NIH3T3 it was 2.49%. Also, the molecule was classed as inactive in the assay with HaCat [1] and with KB-3-1. Besides, the Potency entry with HACAT [2] was “inactive”.
As for `C[C@@H]1O[C@@H](O[C@@H]2[C@@H](O)[C@@H](O[C@]3(CO)O[C@H](CO)[C@@H](O)[C@@H]3OC(=O)/C=C/c3ccc(O)cc3)O[C@H](CO)[C@H]2OC(=O)/C=C/c2ccc(O)cc2)[C@H](O)[C@H](O)[C@H]1O[C@@H]1O[C@@H](C)[C@H](O[C@@H]2OC[C@](O)(CO)[C@H]2O)[C@@H](O)[C@H]1O`, the result with HEK293 and in the assay on HaCat [1] was inactive. Further, the max response with KB-3-1 is 3.92%; in the assay on NIH3T3 it was -0.786%. Besides, the outcome in the assay with HACAT [2] and with HEK293T was “inactive [at 9.27 µM]” in each case.
Consider `COC(=O)CC(C)(O)CC(=O)OCc1ccc(O[C@@H]2O[C@H](CO)[C@@H](O)[C@H](O)[C@H]2O)cc1` (stereo not given in full), for which the call with HEK293 was inactive. Besides, the max response in the assay on HaCat [1] is 2.19%; in the assay on KB-3-1, 4.52%; with NIH3T3, -2.06%. In addition, in the assay with HEK293T, the outcome is “inactive [at 17.4 µM]”.
For `CNC(=O)c1cc(Oc2ccc3nc(N[C@@H]4CCCC[C@H]4O)sc3c2)ccn1`, in the assay with HEK293, the Potency is 16.4 µM (active). Besides, in the assay on HaCat [1], the molecule was classed as inactive. Further, in the assay on KB-3-1, the max response is -18.3%. The Potency result with HACAT [2] was “inactive”.
In the case of `CC1(C)CCC[C@@]2(C)C1[C@H](OC(=O)/C=C/C=C/C(=O)O)C=C1COC(=O)[C@@]12O` (stereo not given in full), the figures for the max response in the assay with HEK293 and with KB-3-1 were -4.94% and 0.106%, respectively. For the same molecule, the result in the assay on HaCat [1] and in the assay on NIH3T3 was inactive. The Potency result in the assay with HACAT [2] is “inactive”.
On to `CCC(C)C1NC(=O)C2CCCN2C(=O)C(NC(C)=O)C(C)OC(=O)C(Cc2ccc(OC)cc2)N(C)C(=O)C2CCCN2C(=O)C(C(C)C)NC1=O` (stereo not given) (Ac-TPIVP[NMeY](Me); ester 1-C; configuration not given here), for which the max response in the assay with HEK293 was -18.8%; in the assay on KB-3-1 it was -2.69%. Further, the molecule was called inactive in the assay on HaCat [1] and in the assay with NIH3T3. In addition, in the assay on HACAT [2], the Potency result is “inactive”.
With `O=C(O)Cc1cn(C2OCC(O)C(O)C2O[C@@H]2O[C@H](CO)[C@@H](O)[C@H](O)[C@H]2O)c2ccccc12` (stereo not given in full), the max response with HEK293 is 0.817%; with NIH3T3, 2.49%. Also, the molecule was called inactive in the assay on HaCat [1] and with KB-3-1. Further, the Potency entry with HACAT [2] is “inactive”.
Consider `COc1c(/C=C/C(C)(C)O)ccc2c1C(=O)OCc1cc(C)cc(O)c1O2`, for which the max response in the assay with HEK293 was -114%; in the assay with KB-3-1, -23.3%; in the assay on NIH3T3, 2.57%. Also, the result in the assay with HaCat [1] was inactive. The Potency entry in the assay with HACAT [2] is “inactive”.
With `Nc1ccccc1N`, the Potency with HEK293 is 17.2 µM (active). In addition, the max response is 3.79% with HaCat [1] and -4.37% in the assay on KB-3-1. The outcome in the assay with MCC-26 was inactive.
In the case of `COc1c2c(c(CO)c3c1C(=O)OC3)OC1(C)CCC3(O)C(C)(C)OC(=O)CCC3(C)C1C2` (stereo not given), the result with HEK293 and with KB-3-1 was inactive. Also, the values for the max response in the assay on HaCat [1] and with NIH3T3 were -24.1% and -8.25%, respectively. Moreover, in the assay with HEK293T, the outcome was “inactive [at 17.4 µM]”.
As for `CCC(C)/C=C(C)/C=C/c1cc2c(cn1)C(=O)C(C)(OC(C)=O)C(O)=C2Cl` (stereo not given), in the assay on HEK293, the max response is -0.415%. Also, the outcome in the assay with HaCat [1], in the assay with KB-3-1 and in the assay with NIH3T3 was inactive. Moreover, the Potency result in the assay with HACAT [2] was “inactive”.
In the case of `C=C1C(O)CC2C(C(=O)O)=COC(O[C@@H]3O[C@H](COC(=O)/C=C/c4ccc(O)cc4)[C@@H](O)[C@H](O)[C@H]3O)C12` (stereo not given in full), the molecule was called inactive in the assay with HEK293 and in the assay with KB-3-1. The max response was -10.4% in the assay on HaCat [1] and -4.95% in the assay on NIH3T3. For the same molecule, in the assay with HEK293T, the outcome was “inactive [at 17.4 µM]”.
With `COC(=O)C1=CO[C@@H](O[C@@H]2O[C@H](CO)[C@@H](O)[C@H](O)[C@H]2O)[C@H]2[C@@H]1C=C[C@@]21C=C([C@H](C)O)C(=O)O1`, the max response with HEK293 is -5.88%; with NIH3T3 it was 3.5%. Also, the call in the assay with HaCat [1] and with KB-3-1 was inactive. The Potency result with HACAT [2] was “inactive”.
With `C=C(C)C1CCC(C)C12CC(O)C1(C)OC1C2OC(=O)C(N)CCC(=O)O` (stereo not given), the figures for the max response in the assay on HEK293, in the assay with KB-3-1 and in the assay with NIH3T3 were -1.87%, 1.24% and 4.47%, respectively. In addition, in the assay with HaCat [1], the outcome was inactive. Further, the Potency result with HACAT [2] is “inactive”.
Turning to `CC(=O)OC1CC2C3(C)CCC(OC(=O)CC(=O)O)C(C)(C)C3CCC2(C)C2(C)CCC(C3(C)CCC(=O)O3)C12` (stereo not given), the molecule was called inactive in the assay with HEK293 and in the assay on KB-3-1. Besides, the max response is 3.4% in the assay with HaCat [1] and 2.16% with NIH3T3. Also, the outcome in the assay with HEK293T is “inactive [at 17.4 µM]”.
For the molecule `CC1=CC(=O)CC(C)(C)[C@H]1/C=C/C(CO)O[C@@H]1O[C@H](CO)[C@@H](O)[C@H](O)[C@H]1O` (stereo not given in full), the figures for the max response with HEK293 and with NIH3T3 were -4.12% and -2.41%, respectively. Moreover, the result in the assay with HaCat [1] and with KB-3-1 was inactive. The Potency entry with HACAT [2] is “inactive”.
For the molecule `CC12CCC(OC3OC(CO)C(O)C(OC4OC(CO)C(O)C(O)C4O)C3O)CC1=CCC1C2CCC2(C)/C(=C3/COC(=O)C3)CCC12O` (stereo not given), the max response in the assay with HEK293 is 0.267%; in the assay on KB-3-1, -7.93%; with NIH3T3, -3.87%. In addition, the molecule was classed as inactive in the assay with HaCat [1]. Besides, in the assay on HACAT [2], the Potency entry is “inactive”.
